Results taken from PubChem BioAssay.
Active and inactive are the calls of the source. Unless noted, the rule behind the calls is not given here.

Tests used:
[1] = anti-His antibody binders, primary screen, artefact control for SMM control protein annotation, biochemical, small-molecule microarray, 635 nm fluorescence (AID 1128); conditions: anti-His Alexa647 antibody binding, higher = more signal;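 note: score merges feature fluorescence with signal-to-noise for each printed compound spot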
[2] = system: Human papillomavirus type 1a E7 protein (residues 1-88); experiment: HPV1a E7 small-molecule binders, primary screen, biochemical, small-molecule microarray, residues 1-88, 635 nm (AID 1129); conditions: small-molecule microarray binding, fluorescence 635 nm; higher = more signal
[3] = molecular target: Focal adhesion kinase 1 (Homo sapiens) (UniProt Q05397); experiment: small-molecule microarray binders of FAK, primary screen, biochemical, 635/667 nm fluorescence, BSA, DTT (AID 1130); conditions: PTK2 binding, 635 nm fluorescence, higher = more signal;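 note: composite of spot emission at 667 nm and signal to noise over triplicate slides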
[4] = system: Fibrinogen (Alexa647-labelled); experiment: fibrinogen binders on compound microarrays, profiling panel, artefact control for SMM control-protein annotation, biochemical, small-molecule microarray, 635/667 nm fluorescence (AID 1131); conditions: fibrinogen-A647 binding fluorescence, higher = more signal;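 note: z-score merges 667 nm fluorescence with per-spot signal-to-noise over triplicate slides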
[5] = molecular target: Follistatin (Homo sapiens) (UniProt P19883); experiment: follistatin binders on small-molecule microarrays, primary screen, biochemical, small-molecule microarray, 635/667 nm fluorescence (AID 1132); conditions: FST binding, 635 nm fluorescence, higher = more signal
[6] = molecular target: Fibroblast growth factor 2 (Homo sapiens) (UniProt P09038); experiment: FGF2 binders on small-molecule microarrays, primary screen, biochemical, small-molecule microarray, 635/667 nm fluorescence (AID 1133); conditions: small-molecule microarray binding, FGF2, fluorescence 635/667; higher = more signal
[7] = mitochondrial membrane potential change in A549 cells, profiling panel, cell-based, JC-1 fluorescence, basal, 24 h, 100 nL (AID 1138); conditions: higher = more signal;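 note: A549 lung adenocarcinoma cells under basal conditions with no added stimulus; test concentration not given here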
Lefty1 = Lefty1 binders on small-molecule microarrays, primary screen, biochemical, small-molecule microarray, 635/667 nm fluorescence (AID 1139); conditions: small-molecule microarray binding, fluorescence 635/667; higher = more signal
[8] = system: wheat germ agglutinin (Triticum aestivum), Alexa647-labelled; experiment: wheat germ agglutinin binders on compound microarrays, profiling panel, artefact control for SMM control-protein annotation, biochemical, small-molecule microarray, 635/667 nm fluorescence (AID 1140); conditions: WGA-A647 binding, 635 nm fluorescence, higher = more signal;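 note: score merges 667 nm feature emission with signal to noise over triplicate slides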
[9] = molecular target: Luciferin 4-monooxygenase (Photinus pyralis) (UniProt P08659); experiment: firefly luciferase enzyme inhibitors, primary screen, biochemical, luminescence, purified enzyme, 2006 set (AID 1141); conditions: SteadyGlo luminescence, 30 min, higher = more signal, called active from +8 up or from −8 down;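 note: cell-free assay with purified firefly luciferase at 100 ng per well in PBS; test concentration not given here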
[10] = system: Wnt5a (protein binding on small-molecule microarray); experiment: Wnt5a binders on small-molecule microarray, primary screen, biophysical, 635/667 nm fluorescence (AID 1142); conditions: 635 nm fluorescence, higher = more signal;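 note: fluorescence read at 667 nm with signal to noise per printed feature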
[11] = cell viability in Huh7 cells, primary screen, cytotoxicity control for HCV replication inhibitor project, CellTiter-Glo luminescence, basal, 48 h (AID 1143); conditions: Huh7 HCV replicon, higher = more signal, called active from +8 up or from −8 down;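 note: Huh7 hepatoma cells carrying a hepatitis C replication reporter with no stimulus; test concentration not given here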
[12] = P. aeruginosa biofilm formation inhibitors, primary screen, PAO1 strain, BacTiter-Glo luminescence, LB-PBS (AID 1144); conditions: 12 h, higher = more signal
[13] = CREB reporter modulators without forskolin, primary screen, cell-based, PC12, CRE-LacZ reporter, unstimulated (AID 1145); conditions: no forskolin, luminescence, 4.5 h, higher = more signal, called active from +8 up or from −8 down
[14] = CREB reporter modulators under forskolin, primary screen, cell-based, PC12, CRE-LacZ reporter, forskolin-stimulated (AID 1146); conditions: luminescence, 4.5 h, higher = more signal, called active from +8 up or from −8 down;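 note: PC12 cells with 6xCRE LacZ reporter stimulated by forskolin 10 µM; beta-galactosidase reporter signal reflecting CREB driven transcription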
[15] = molecular target: Streptavidin (Streptomyces avidinii) (UniProt P22629); experiment: streptavidin binders on small-molecule microarray, primary screen, artefact control for SMM compound annotation, biophysical, 635/667 nm fluorescence (AID 1147); conditions: streptavidin binding, higher = more signal;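 note: signal reflects streptavidin binding to arrayed compounds as a control protein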
[16] = small-molecule binders of probe aInhba, primary screen, biochemical, small-molecule microarray, 635/667 nm fluorescence (AID 1148); conditions: higher = more signal;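 note: score merges 667nm spot fluorescence with signal-to-noise for antibody binding to printed compounds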
Torsin-1A (Homo sapiens) [17] = molecular target: Torsin-1A (Homo sapiens) (UniProt O14656); experiment: torsin A binders from cell lysate, primary screen, small-molecule microarray, wild-type, 635/667 nm (AID 1149); conditions: COS7 hTOR1A-WT lysate, 635 nm fluorescence, higher = more signal
Torsin-1A (Homo sapiens) [18] = molecular target: Torsin-1A (Homo sapiens) (UniProt O14656); experiment: small-molecule binders of mutant TOR1A in lysate, primary screen, cell lysate, small-molecule microarray, COS7 lysate, 635/667 nm fluorescence (AID 1150); conditions: COS7 hTOR1A mutant lysate, 635 nm fluorescence, higher = more signal;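 note: score pools 667 nm emission and signal to noise measuring lysate protein binding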
[19] = system: Sonic hedgehog protein (Shh); experiment: small-molecule binders of Shh protein, primary screen, biochemical, small-molecule microarray, 635/667 nm fluorescence (AID 1151); conditions: small-molecule microarray binding, 635 nm fluorescence; higher = more signal;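 note: Shh protein binding to compounds spotted on small-molecule microarray slides; score combines spot fluorescence intensity with signal-to-noise across triplicate slides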

Fibroblast growth factor 2 (Homo sapiens), sequence (P09038 whole entry, looked up): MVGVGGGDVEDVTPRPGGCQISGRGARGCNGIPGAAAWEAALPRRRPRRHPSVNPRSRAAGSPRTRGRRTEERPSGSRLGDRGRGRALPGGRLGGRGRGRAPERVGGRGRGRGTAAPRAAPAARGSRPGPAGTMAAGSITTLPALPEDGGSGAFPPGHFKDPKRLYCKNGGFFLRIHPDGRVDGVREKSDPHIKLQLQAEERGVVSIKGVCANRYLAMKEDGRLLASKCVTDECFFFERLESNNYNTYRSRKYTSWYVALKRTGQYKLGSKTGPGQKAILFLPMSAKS
Torsin-1A (Homo sapiens), sequence (O14656 whole entry, looked up): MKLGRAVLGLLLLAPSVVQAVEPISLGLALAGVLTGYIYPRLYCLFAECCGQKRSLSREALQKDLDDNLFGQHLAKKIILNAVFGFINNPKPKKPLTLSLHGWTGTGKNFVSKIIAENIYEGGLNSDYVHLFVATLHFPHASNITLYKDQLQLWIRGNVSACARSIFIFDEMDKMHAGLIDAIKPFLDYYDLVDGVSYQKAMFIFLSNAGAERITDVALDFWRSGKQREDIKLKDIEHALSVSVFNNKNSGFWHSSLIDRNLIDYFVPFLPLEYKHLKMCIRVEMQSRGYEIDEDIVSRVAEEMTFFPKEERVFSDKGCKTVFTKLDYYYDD
Luciferin 4-monooxygenase (Photinus pyralis), sequence (P08659 whole entry, looked up): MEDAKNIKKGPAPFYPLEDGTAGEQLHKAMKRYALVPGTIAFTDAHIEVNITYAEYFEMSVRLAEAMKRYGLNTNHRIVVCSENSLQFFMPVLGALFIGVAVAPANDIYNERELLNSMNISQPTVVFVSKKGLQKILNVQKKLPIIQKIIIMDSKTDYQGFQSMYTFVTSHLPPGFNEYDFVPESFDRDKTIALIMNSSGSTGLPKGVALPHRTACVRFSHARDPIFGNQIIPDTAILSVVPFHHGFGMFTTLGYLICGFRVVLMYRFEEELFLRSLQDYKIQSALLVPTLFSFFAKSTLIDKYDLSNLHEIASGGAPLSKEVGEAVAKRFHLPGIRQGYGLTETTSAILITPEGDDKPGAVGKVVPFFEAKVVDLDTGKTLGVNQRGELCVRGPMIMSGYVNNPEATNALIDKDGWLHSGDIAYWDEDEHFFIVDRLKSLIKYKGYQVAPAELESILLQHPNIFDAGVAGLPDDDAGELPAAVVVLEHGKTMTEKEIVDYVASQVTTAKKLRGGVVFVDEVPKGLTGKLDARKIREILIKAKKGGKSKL
Follistatin (Homo sapiens), sequence (P19883 whole entry, looked up): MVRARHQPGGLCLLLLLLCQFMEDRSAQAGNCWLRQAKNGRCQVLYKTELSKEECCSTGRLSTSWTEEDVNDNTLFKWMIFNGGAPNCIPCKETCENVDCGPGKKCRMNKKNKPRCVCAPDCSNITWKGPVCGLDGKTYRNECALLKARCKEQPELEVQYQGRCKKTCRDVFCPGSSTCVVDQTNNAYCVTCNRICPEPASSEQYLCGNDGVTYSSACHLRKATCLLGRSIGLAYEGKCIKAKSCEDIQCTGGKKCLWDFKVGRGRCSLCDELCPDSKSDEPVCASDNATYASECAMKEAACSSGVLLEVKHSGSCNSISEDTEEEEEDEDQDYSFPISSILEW
Streptavidin (Streptomyces avidinii), sequence (P22629 whole entry, looked up): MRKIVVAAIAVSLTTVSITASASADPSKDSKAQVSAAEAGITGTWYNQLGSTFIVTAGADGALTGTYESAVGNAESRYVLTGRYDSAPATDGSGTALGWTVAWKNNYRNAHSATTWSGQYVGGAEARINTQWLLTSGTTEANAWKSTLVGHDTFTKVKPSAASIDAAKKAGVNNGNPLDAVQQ
Focal adhesion kinase 1 (Homo sapiens), sequence (Q05397 whole entry, looked up): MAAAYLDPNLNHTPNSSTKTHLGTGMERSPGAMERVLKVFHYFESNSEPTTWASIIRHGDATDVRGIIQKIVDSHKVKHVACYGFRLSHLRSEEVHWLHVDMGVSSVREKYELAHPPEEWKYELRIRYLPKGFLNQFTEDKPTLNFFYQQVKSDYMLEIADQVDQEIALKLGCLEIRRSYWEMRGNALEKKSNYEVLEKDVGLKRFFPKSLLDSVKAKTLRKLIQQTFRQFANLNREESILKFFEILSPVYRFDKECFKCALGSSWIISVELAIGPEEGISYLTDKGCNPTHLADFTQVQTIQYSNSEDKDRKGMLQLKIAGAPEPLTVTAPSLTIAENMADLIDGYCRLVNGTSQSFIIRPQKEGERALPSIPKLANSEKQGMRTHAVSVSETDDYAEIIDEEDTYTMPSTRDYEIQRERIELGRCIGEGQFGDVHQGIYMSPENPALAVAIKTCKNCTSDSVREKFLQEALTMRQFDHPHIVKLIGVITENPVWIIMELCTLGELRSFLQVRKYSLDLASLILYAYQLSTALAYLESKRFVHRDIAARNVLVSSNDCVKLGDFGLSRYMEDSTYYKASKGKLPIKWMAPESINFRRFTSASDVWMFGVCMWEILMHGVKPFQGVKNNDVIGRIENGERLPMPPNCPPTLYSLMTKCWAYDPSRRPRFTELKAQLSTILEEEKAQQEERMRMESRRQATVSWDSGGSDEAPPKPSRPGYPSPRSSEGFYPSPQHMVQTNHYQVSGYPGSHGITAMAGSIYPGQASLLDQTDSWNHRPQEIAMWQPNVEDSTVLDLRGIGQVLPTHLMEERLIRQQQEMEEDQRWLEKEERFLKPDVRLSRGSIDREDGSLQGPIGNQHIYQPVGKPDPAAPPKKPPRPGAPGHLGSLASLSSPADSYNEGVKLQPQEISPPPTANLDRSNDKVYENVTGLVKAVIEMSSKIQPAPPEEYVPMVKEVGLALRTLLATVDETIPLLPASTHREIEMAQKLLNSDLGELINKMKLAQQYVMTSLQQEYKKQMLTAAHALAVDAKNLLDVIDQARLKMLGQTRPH

| Compound | composite z-score [1] | composite z-score [2] | composite z-score [3] | composite z-score [4] | composite z-score [5] | composite z-score [6] | z-score [7] | composite z-score (Lefty1) | composite z-score [8] | z-score [9] | composite z-score [10] | z-score [11] | z-score [12] | z-score [13] | z-score [14] | composite z-score [15] | composite z-score [16] | composite z-score (Torsin-1A (Homo sapiens) [17]) | composite z-score (Torsin-1A (Homo sapiens) [18]) | composite z-score [19] |
| --- | --- | --- | --- | --- | --- | --- | --- | --- | --- | --- | --- | --- | --- | --- | --- | --- | --- | --- | --- | --- |
| CCCC=C(CCC)[C@@H](NC(=O)c1ccco1)c1ccc(C(=O)OC)cc1 | 1.24 | 1.26 | 0.601 | 0.984 | 0.649 | -0.181 | -1.67 | 0.119 | 1.31 | 2.66 (inactive) | 0.22 | -3.84 (inactive) | 0.737 (inactive) | 0.0143 (inactive) | 0.514 (inactive) | 1.92 | 0.218 | 0.0918 | 0.918 | -0.276 |
| CCCCC(=C=CC[C@@H](O)c1cccc(OCCO)c1)CCO | -0.378 | -0.437 | -0.0962 | 0.449 | 0.242 | 0.154 | 0.613 | 0.448 | 0.771 | -0.656 (inactive) | 0.0999 | -0.562 (inactive) | -0.564 (inactive) | 3.5 (inactive) | -0.468 (inactive) | 1.42 | -0.188 | -1.33 | -0.828 | 0.364 |
| CN1C(=O)[C@]2(CCC(=O)OC(C)(C)C)N=C(c3ccc(OCCCO)cc3)O[C@@H]2c2ccccc21 | 1.2 | 1.23 | 0.488 | 0.95 | 1.44 | 1.55 | 1.85 | 0.853 | 0.182 | -2.79 (inactive) | 0.935 | -4.74 (inactive) | -0.598 (inactive) | 1.41 (inactive) | -0.572 (inactive) | -0.201 | 0.134 | 0.112 | 0.401 | 2.11 |
| C=CC[C@]1(C(=O)OC)N=C(c2ccc(OCCCO)cc2)O[C@H]1c1ccccc1N=[N+]=[N-] | 3.65 | 1.21 | 1.01 | 0.266 | 1.43 | 1.78 | -0.674 | 1.12 | 0.291 | -11 (active) | 1.2 | -3.62 (inactive) | -1.04 (inactive) | 0.171 (inactive) | -2.05 (inactive) | 0.126 | 0.707 | 0.662 | 1 | 1.68 |
| CC(=O)n1cc(C(O)C2C=CC3C(=O)N(c4ccccc4)C(=O)C3N2Nc2ccccc2F)c2ccccc21 (stereo not given) | 1.01 | 0.726 | 0.251 | 1.02 | -1.04 | -0.89 | -1.16 | -0.274 | 0.0832 | 1.34 (inactive) | -0.296 | -3.27 (inactive) | -1.69 (inactive) | -0.172 (inactive) | 0.499 (inactive) | 0.0289 | -0.157 | -0.561 | 0.495 | -0.813 |
